The source made the active and inactive calls. Rule for the calls: active = hit-call score of the fitted dose curve at least 0.9, where 1 is the maximum; inactive = score below 0.9.

The nature of the first assay: ATG_M_61_CIS: Attagene CIS-FACTORIAL HepG2 Assay for M61 Transcription Factor (Internal Marker) (AID 2282937). Particulars: HepG2 Attagene CIS-FACTORIAL M61 internal marker reporter; actives raise or lower the signal. The method, boiled down:
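Readout is reporter mRNA by RT-PCR, fluorescent primer extension and capillary electrophoresis, with gain or loss fitted relative to DMSO. Transfected HepG2 cells carrying endogenous-TF-driven cis reporters were exposed to chemicals for 24 hours.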
For `Nc1c(Oc2ccccc2)cc(O)c2c1C(=O)c1ccccc1C2=O`, the compound was called inactive.
For the compound `C=CCN=C=S`, the result was inactive.
Still for that read-out and setting: in the case of `C[C@]12CC[C@@H](O)C[C@@H]1CC[C@@H]1[C@@H]2CC[C@]2(C)C(=O)CC[C@@H]12` it was “inactive”; in that of `C#CCOC(=O)/C=C(C)/C=C/CC(C)CCCC(C)C` (centres undefined), “inactive”.
The same measure, in the same setting: in the case of `C=C(C)[C@@H]1CC=C(C=O)CC1` it was “inactive”; in that of `CN(C)[C@@H]1C(=O)C(C(N)=O)=C(O)[C@@]2(O)C(=O)C3=C(O)c4c(O)ccc(Cl)c4[C@@](C)(O)[C@H]3C[C@@H]12`, “inactive”; in that of `Cc1cc(C)cc(C)c1`, “inactive”.
For `O=c1[nH]c2ccccc2n1C1CCN(CCCC(c2ccc(F)cc2)c2ccc(F)cc2)CC1`, the outcome was inactive.
For `C1CN2CCN1CC2`, the outcome was inactive.
Same read-out and setting: next, `COCC(=O)N(c1c(C)cccc1C)[C@H](C)C(=O)OC`: “inactive”; `CCCSP(=S)(OCC)Oc1ccc(SC)cc1` (centres undefined): “inactive”.
As for `CCOc1ccc(N)cc1`, the result was inactive.
In the case of `COc1ccc([N+](=O)[O-])cc1O`, the outcome was inactive.
`OC(Cc1ccccc1Cl)(Cn1[nH]cnc1=S)C1(Cl)CC1` (centres undefined): the compound was classed as inactive.
With `CC(C)(C)c1ccccc1O`, the outcome was inactive.
Same read-out and setting: next, `CC(C)[N+](=O)[O-]`: “inactive”.
Same read-out and setting: in the case of `O=C(CCl)Nc1ccccc1` it was “inactive”; in that of `CC(C=O)Cc1ccc2c(c1)OCO2` (centres undefined), “inactive”; in that of `BrCCCCBr`, “inactive”.
The same measure, in the same setting: in the case of `CCOc1cc(C=O)ccc1O` it was “inactive”.
Regarding `Clc1cc(C(Cl)(Cl)Cl)cnc1Cl`, the call was inactive.
With `CCCCS(=O)(=O)Cl`, the compound was called inactive.
For the compound `OCCN(CCO)CCO`, the compound was called inactive.
Turning to `BrCC(Br)c1ccccc1` (centres undefined), the compound was classed as inactive.
The same measure, in the same setting: next, `C=CC(Cl)CCl` (centres undefined): “inactive”.
Still for that read-out and setting: next, `O=[N+]([O-])c1ccc(Cl)c([N+](=O)[O-])c1`: “inactive”; `CCC(C)(C#N)N=NC(C)(C#N)CC` (centres undefined): “inactive”.
The same measure, in the same setting: in the case of `CC(C)(C1CCC(O)CC1)C1CCC(O)CC1` (centres undefined) it was “inactive”; in that of `C=CC(=O)NC(C)(C)CC(C)=O`, “inactive”; in that of `Cc1cc(SCc2sc(-c3ccc(C(F)(F)F)c(F)c3)nc2C)ccc1OCC(=O)O`, “inactive”.
For the compound `c1ccc2sc(SNC3CCCCC3)nc2c1`, the compound was called inactive.
Still for that read-out and setting: in the case of `CCOC(=O)C(SP(=S)(OC)OC)c1ccccc1` (centres undefined) it was “inactive”; in that of `c1csc(-c2ccc(-c3cccs3)s2)c1`, “inactive”.

A short description of the next assay: ATG_EGR_CIS: Attagene CIS-FACTORIAL HepG2 Assay for human Early Growth Response 1 (EGR1) (AID 2282938). As to conditions: HepG2 Attagene CIS-FACTORIAL EGR reporter mRNA; actives raise or lower the signal. The method, boiled down: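 After 24 h compound exposure, RNA from reporter-transfected HepG2 cells was reverse-transcribed, PCR-amplified, fluorescently labelled and resolved by capillary electrophoresis. EGR1 reporter transcript changes, up or down, were fitted against DMSO, reflecting endogenous transcription-factor activity.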
Regarding `Nc1c(Oc2ccccc2)cc(O)c2c1C(=O)c1ccccc1C2=O`, the compound was classed as inactive.
Consider `C=CCN=C=S`, for which the outcome was inactive.
Same read-out and setting: next, `C[C@]12CC[C@@H](O)C[C@@H]1CC[C@@H]1[C@@H]2CC[C@]2(C)C(=O)CC[C@@H]12`: “inactive”.
Same read-out and setting: in the case of `CN(C)[C@@H]1C(=O)C(C(N)=O)=C(O)[C@@]2(O)C(=O)C3=C(O)c4c(O)ccc(Cl)c4[C@@](C)(O)[C@H]3C[C@@H]12` it was “inactive”; in that of `Cc1cc(C)cc(C)c1`, “inactive”; in that of `COCC(=O)N(c1c(C)cccc1C)[C@H](C)C(=O)OC`, “inactive”.
`CCCSP(=S)(OCC)Oc1ccc(SC)cc1` (centres undefined): the outcome was inactive.
The same measure, in the same setting: in the case of `CCOc1ccc(N)cc1` it was “inactive”; in that of `COc1ccc([N+](=O)[O-])cc1O`, “inactive”.
`CC(C)(C)c1ccccc1O`: the AC50 was 156 µM (active).
Consider `CC(C)[N+](=O)[O-]`, for which the result was inactive.
For `CCCCCCCCCCCCc1cccc(S(=O)(=O)O)c1`, the compound was called inactive.
Same read-out and setting: in the case of `CC(C=O)Cc1ccc2c(c1)OCO2` (centres undefined) it was “inactive”; in that of `BrCCCCBr`, “inactive”; in that of `CC(C)O.CC(C)O.OCCN(CCO)CCO.OCCN(CCO)CCO.[Ti]`, “inactive”.
Same read-out and setting: next, `Cc1ccc(OP(=O)(Oc2ccc(C)cc2C)Oc2ccc(C)cc2C)c(C)c1`: “inactive”; `CCOc1cc(C=O)ccc1O`: “inactive”.
Consider `Clc1cc(C(Cl)(Cl)Cl)cnc1Cl`, for which the AC50 is 8.77 µM (active).
Regarding `CCCCS(=O)(=O)Cl`, the outcome was inactive.
On the same count and under the same terms, in the case of `N#Cc1ccccc1N` it was “inactive”; in that of `C=CC(Cl)CCl` (centres undefined), “inactive”.
As to `O=[N+]([O-])c1ccc(Cl)c([N+](=O)[O-])c1`, the half-maximal activity concentration (AC50) is 6.18 µM (active).
On to `CCC(C)(C#N)N=NC(C)(C#N)CC` (centres undefined), for which the compound was called inactive.
Still for that read-out and setting: in the case of `CC(C)(C1CCC(O)CC1)C1CCC(O)CC1` (centres undefined) it was “inactive”.
`C=CC(=O)NC(C)(C)CC(C)=O`: the result was inactive.
As for `Cc1cc(SCc2sc(-c3ccc(C(F)(F)F)c(F)c3)nc2C)ccc1OCC(=O)O`, the AC50 was 26.3 µM (active).
For `c1ccc2sc(SNC3CCCCC3)nc2c1`, the outcome was inactive.
Same read-out and setting: in the case of `CCOC(=O)C(SP(=S)(OC)OC)c1ccccc1` (centres undefined) it was “inactive”.
With `c1csc(-c2ccc(-c3cccs3)s2)c1`, the AC50 is 3.02 µM (active).

A short description of another assay: ATG_M_19_CIS: Attagene CIS-FACTORIAL HepG2 Assay for M19 Transcription Factor (Internal Marker) (AID 2282939). As to conditions: HepG2 Attagene CIS-FACTORIAL M19 internal marker reporter; actives raise or lower the signal. The procedure, abridged: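 Readout: fluorescent reporter-transcript fragments by capillary electrophoresis after RT-PCR. Human HepG2 liver cells carried transfected MRTU constructs reporting endogenous transcription-factor activity; exposure 24 h. Gain or loss of signal fitted relative to DMSO.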
For the compound `Nc1c(Oc2ccccc2)cc(O)c2c1C(=O)c1ccccc1C2=O`, the compound was called inactive.
For `C=CCN=C=S`, the compound was classed as inactive.
On to `C[C@]12CC[C@@H](O)C[C@@H]1CC[C@@H]1[C@@H]2CC[C@]2(C)C(=O)CC[C@@H]12`, for which the outcome was inactive.
Consider `C#CCOC(=O)/C=C(C)/C=C/CC(C)CCCC(C)C` (centres undefined), for which the compound was called inactive.
Regarding `C=C(C)[C@@H]1CC=C(C=O)CC1`, the compound was called inactive.
As for `CN(C)[C@@H]1C(=O)C(C(N)=O)=C(O)[C@@]2(O)C(=O)C3=C(O)c4c(O)ccc(Cl)c4[C@@](C)(O)[C@H]3C[C@@H]12`, the result was inactive.
Consider `Cc1cc(C)cc(C)c1`, for which the compound was classed as inactive.
Same read-out and setting: in the case of `C=CCCl` it was “inactive”; in that of `CCOc1ccc(N)cc1`, “inactive”; in that of `COc1ccc([N+](=O)[O-])cc1O`, “inactive”.
On the same count and under the same terms, next, `CC(C)(C)c1ccccc1O`: “inactive”; `CC(C)[N+](=O)[O-]`: “inactive”; `CCCCCCCCCCCCc1cccc(S(=O)(=O)O)c1`: “inactive”.
Consider `O=C(CCl)Nc1ccccc1`, for which the AC50 was 167 µM (active).
As to `CC(C=O)Cc1ccc2c(c1)OCO2` (centres undefined), the result was inactive.
The same measure, in the same setting: in the case of `CC(C)O.CC(C)O.OCCN(CCO)CCO.OCCN(CCO)CCO.[Ti]` it was “inactive”; in that of `CCCCOC(C)=O`, “inactive”; in that of `Cc1ccc(OP(=O)(Oc2ccc(C)cc2C)Oc2ccc(C)cc2C)c(C)c1`, “inactive”.
Still for that read-out and setting: next, `CC(C)(C)c1ccc(CCOc2ncnc3ccccc23)cc1`: “inactive”; `CCOc1cc(C=O)ccc1O`: “inactive”.
The same measure, in the same setting: next, `Clc1cc(C(Cl)(Cl)Cl)cnc1Cl`: “inactive”; `CCCCS(=O)(=O)Cl`: “inactive”.
Regarding `N#Cc1ccccc1N`, the result was inactive.
On the same count and under the same terms, next, `OCCN(CCO)CCO`: “inactive”; `BrCC(Br)c1ccccc1` (centres undefined): “inactive”; `O=[N+]([O-])c1ccc(Cl)c([N+](=O)[O-])c1`: “inactive”.
The same measure, in the same setting: next, `CCC(C)(C#N)N=NC(C)(C#N)CC` (centres undefined): “inactive”.
Consider `CC(C)(C1CCC(O)CC1)C1CCC(O)CC1` (centres undefined), for which the compound was classed as inactive.
Take `C=CC(=O)NC(C)(C)CC(C)=O`: the compound was classed as inactive.
`Cc1cc(SCc2sc(-c3ccc(C(F)(F)F)c(F)c3)nc2C)ccc1OCC(=O)O`: the result was inactive.
Still for that read-out and setting: next, `c1ccc2sc(SNC3CCCCC3)nc2c1`: “inactive”.
On to `CCOC(=O)C(SP(=S)(OC)OC)c1ccccc1` (centres undefined), for which the compound was classed as inactive.

For the origin of these results see PubChem BioAssay (EPA / NIEHS).
